Assay results taken from PMC4336329 (PLoS ONE, 2015).
In all, about 310,000 compounds went through this assay and about 14,000 (4.5%) showed an effect of 50% or more. Effects have a minus sign here. For the sample, strong results were picked, then their nearest neighbours and some compounds at random.

biological target: human ether-à-go-go-related gene (hERG) potassium channel (human, UniProt Q12809); assay: primary screen, population patch clamp on CHO cells stably expressing hERG; higher = less effect of the substance
Sequence (Q12809 whole entry, looked up): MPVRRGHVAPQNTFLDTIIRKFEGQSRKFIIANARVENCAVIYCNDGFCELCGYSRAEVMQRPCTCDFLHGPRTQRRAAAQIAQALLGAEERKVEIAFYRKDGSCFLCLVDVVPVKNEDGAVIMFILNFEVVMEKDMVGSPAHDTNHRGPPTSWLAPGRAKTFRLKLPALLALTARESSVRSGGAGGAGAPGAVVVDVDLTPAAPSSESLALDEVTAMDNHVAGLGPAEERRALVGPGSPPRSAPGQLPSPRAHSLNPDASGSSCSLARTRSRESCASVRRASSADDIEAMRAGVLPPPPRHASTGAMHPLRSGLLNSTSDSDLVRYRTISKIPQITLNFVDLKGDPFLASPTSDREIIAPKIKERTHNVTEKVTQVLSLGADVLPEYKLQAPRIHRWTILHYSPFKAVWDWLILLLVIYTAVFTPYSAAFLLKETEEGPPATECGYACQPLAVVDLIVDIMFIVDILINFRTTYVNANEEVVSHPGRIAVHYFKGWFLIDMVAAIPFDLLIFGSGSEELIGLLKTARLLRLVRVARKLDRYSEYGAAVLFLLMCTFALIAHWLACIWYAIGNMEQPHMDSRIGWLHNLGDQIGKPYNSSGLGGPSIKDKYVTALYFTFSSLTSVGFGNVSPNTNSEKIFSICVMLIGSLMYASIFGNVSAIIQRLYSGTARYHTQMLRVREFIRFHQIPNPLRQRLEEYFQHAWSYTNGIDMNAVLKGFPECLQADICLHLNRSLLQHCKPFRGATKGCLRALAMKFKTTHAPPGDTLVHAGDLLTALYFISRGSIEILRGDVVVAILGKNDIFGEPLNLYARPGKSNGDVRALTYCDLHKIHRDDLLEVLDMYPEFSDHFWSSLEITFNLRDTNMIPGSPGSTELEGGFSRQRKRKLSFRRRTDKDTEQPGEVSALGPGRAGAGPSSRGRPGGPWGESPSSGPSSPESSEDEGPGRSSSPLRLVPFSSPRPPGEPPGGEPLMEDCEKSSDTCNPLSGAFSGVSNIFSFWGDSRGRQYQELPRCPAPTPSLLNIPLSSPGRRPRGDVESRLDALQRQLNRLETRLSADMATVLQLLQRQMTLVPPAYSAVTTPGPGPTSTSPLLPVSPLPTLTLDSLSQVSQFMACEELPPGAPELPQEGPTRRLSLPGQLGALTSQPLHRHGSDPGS
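Note: peak tail current of the secondary pulse compared with the same well before compound.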

SMILES | hERG current change (%, negative = inhibition) at 10uM
CN1CCCN(Cc2nc(-c3cccc(C(F)(F)F)c3)no2)CC1 | -60.2%
Fc1ccc(Oc2nnnn2-c2ccccc2)cc1 | 44.8%
CCC(C)c1ccccc1NC(=O)CN1CCN(C/C=C/c2ccccc2)CC1 (stereo not shown) | -60.4%
CCOC(=O)C1(CCCc2ccccc2)CCN(C2CCCC2)CC1 | -69.7%
CN1CCN(c2ccccc2NC(=O)COc2ccccc2)CC1 | -48.4%
CN(CC(=O)Nc1ccccc1Br)C(=O)CN1CCN(c2ccccc2Cl)CC1 | -29.6%
CC(=O)Nc1ccc(Sc2ncccc2C(=O)Nc2cc(Cl)cc(Cl)c2)cn1 | 26.7%
COc1ccccc1OCC(O)CN1CCOCC1 (stereo not shown) | 15.2%
Cc1nn(CC(=O)NCc2ccccn2)c(C)c1[N+](=O)[O-] | -10.9%
CCOc1cc(C(=O)N=c2sccn2C)cc(Br)c1OC | 8.84%
Cc1ccc(CC(=O)Nc2cccc([N+](=O)[O-])c2)cc1 | 15.8%
Cc1cccc(NC(=O)CC2(CC(=O)O)CCCC2)c1 | 24.6%
O=C(COC(=O)c1ccc(Cl)c(S(=O)(=O)N2CCCC2)c1)NCc1cccs1 | -39.8%
Cc1c(C(N)=O)sc2nc(-c3ccccc3)cn12 | 1.01%
CCOC(=O)c1c(CSc2ccccc2)oc2ccc(O)cc12 | 3.91%
COc1ccc(CNC(=O)C2CC(c3ccccc3[N+](=O)[O-])=NO2)cc1 (stereo not shown) | -27.7%
OCC1(Cc2ccccc2F)CCCN(CC2CCCCC2)C1 (stereo not shown) | -37.7%
CCC(C)Sc1nc2c(c(=O)[nH]c(=O)n2C)n1Cc1ccc(Cl)cc1 (stereo not shown) | 1.92%
COc1cccc(N2CCN(C(=O)c3cc(-c4ccc(F)cc4)[nH]c3C)CC2)c1 | -68.4%
Cc1cc(C)c2nc(NC(=O)c3ccc4c(=O)n5c(nc4c3)CCCCC5)sc2c1 | 13.9%
C/C(=N\O)C(=O)NCCN1CCCCC1 | -10.2%
[N-]=C=C1C(=S)NC(=O)[C@H]([n+]2ccccc2)[C@H]1c1ccc(Cl)cc1 | 15.9%
CC1CC(C)CN(CC(O)COC2CC(C)CC(C)(C)C2)C1.Cl (stereo not shown) | -32.3%
CN(c1ccccc1C(=O)Nc1cccc([N+](=O)[O-])c1)S(C)(=O)=O | -20%

SMILES | hERG current change (%, negative = inhibition) at 10uM
CC(C)N(C(=O)Cn1c(SCC(=O)NCc2ccc3c(c2)OCO3)nc2ccccc21)C(C)C | -34.1%
Nc1nc(N2CCN(Cc3ccccc3)CC2)n[nH]1 | 24.7%
COc1ccc(CCNC(=O)c2cc3c(=O)n4ccccc4nc3n(CCCN3CCOCC3)c2=N)cc1 | -79%
Nc1c(C(=O)c2ccccc2)sc2nsc(SCCN3CCOCC3)c12 | 18.1%
Cc1ccc(NC(=S)NC2CCN(Cc3ccccc3)CC2)c(C)c1 | -12.9%
COc1cc(C(=O)N2CCN(C(=O)c3cc(-c4ccccc4)n[nH]3)CC2)cc(OC)c1OC | -77.6%
CCOC(=O)N1CCC(N2Cc3cccc(C(=O)O)c3C2=O)CC1 | -23.6%
CC(=O)Nc1ccc(NC(=O)c2ccc(N(C)S(=O)(=O)c3ccc(C)cc3)cc2)cc1 | 6.8%
CC(C(=O)Nc1ccccc1-c1ccccc1)N1CCN(C(=O)c2ccccc2)CC1 (stereo not shown) | -66.9%
O=C1CC2(CCN(C(=O)c3ccccc3[N+](=O)[O-])CC2)Oc2ccccc21 | -62%
Cn1c(=O)n(C)c2cc(NC(=O)CSc3ccccc3)ccc21 | 4.01%
C=C(C)C1CC=C(CN2CCC(O)CC2)CC1 (stereo not shown) | -6.28%
CC(=O)N1CCN(c2ccccc2NC(=O)COc2cc(C)cc(C)c2)CC1 | -52.4%
CCCCOCCCNC(=O)c1ccc(OC)cc1 | -6.63%
O=C(Cn1cc(C(F)(F)F)ccc1=O)NCc1ccc(F)cc1 | 15.6%
COc1ccc(CN(CC(=O)NCc2ccccc2)C(=O)CCC(=O)Nc2cc(C)ccn2)cc1 | -17.2%
CCN(CC)C(=O)COc1cc(C)c(Cl)c(C)c1 | -5.91%
CN(CCc1ccccn1)C(=O)c1cccnc1Oc1ccc(Cl)cc1 | -19.5%
Cc1cc([N+](=O)[O-])nn1CC(=O)Nc1ccccn1 | 5.51%
COc1ccc(/C=N/NC(=O)c2ccc(NC(=O)c3ccccc3Br)cc2)cc1 | 6.43%
CN(C(=O)c1cccnc1)c1nnc(-c2cnccn2)s1 | 8.06%
Cc1cc(C)n2c(=S)[nH]nc2n1 | 19.6%
O=c1c2cc(N3CCOCC3)ccc2[nH]c(=S)n1Cc1ccco1 | -25.1%
Cc1cc(C)n(CCNC(=O)c2cc(COc3ccc4ncccc4c3)on2)n1 | -3.15%

SMILES | hERG current change (%, negative = inhibition) at 10uM
CC12CCC(=O)N1C(C(=O)OCc1c(Cl)cccc1Cl)CS2 (stereo not shown) | -4.54%
CC(C)Cc1cc(CN2CCC(CO)(Cc3cccc(C(F)(F)F)c3)CC2)[nH]n1 | -78%
Cc1cc(-c2nn(-c3ccccc3F)cc2CN2CCC(C(N)=O)CC2)c(C)s1 | -28.5%
Cc1ccc(S(=O)(=O)N2CCN(C(=O)c3ccccc3)CC2)cc1 | -31%
Cc1ccc(OCCN2CCN(CC(O)Cn3c4ccccc4c4ccccc43)CC2)cc1.O=C(O)C(=O)O (stereo not shown) | -25.1%
COC(=O)c1c(C)c2c(C)cc3ccccn3c-2c1C(=O)OC | -4.02%
CSc1ccc(/C=N/Nc2ccc(Cl)c(C(=O)O)c2)cc1 | 6.73%
CN1C(=O)N2CN(C3CCCCC3)CN3C(=O)N(C)C1C23 (stereo not shown) | 9.88%
c1ccc2nc3c(nc2c1)OCC1CCCCN31 (stereo not shown) | -14.2%
COc1ccccc1C(=O)NCCC(=O)NCc1ccncc1 | -4.37%
Cc1[nH][nH]c(=O)c1C(c1ccc([N+](=O)[O-])cc1)c1c(C)[nH][nH]c1=O | 23.9%
CC1CCN(C(=O)c2cc3ccccc3c(=O)o2)CC1 | 5.74%
Cc1ccc(N2CCN(C(=O)c3cccs3)CC2)c(C)c1 | -10.6%
CCC1(c2ccccc2)NC(=S)N(c2ccc(C)cc2)N1 (stereo not shown) | 22%
COC(=O)C(Cc1ccccc1)NC(=O)c1cccc(S(=O)(=O)N(C)C)c1 (stereo not shown) | 2.5%
COC(=O)C(CCSC)NC(=O)c1cccc([N+](=O)[O-])c1 (stereo not shown) | -12.1%
COc1ccccc1OCC(=O)NCCSCc1ccc(Cl)cc1 | -45%
CCN1CCN(Cc2cc(Br)cc(OC)c2O)CC1 | -20.4%
COC(=O)c1c(N)n(CCCN2CCOCC2)c2nc3ccccc3nc12 | -29.9%
C(=C\c1ccncc1)/c1ccccc1 | -10.6%
CC1=CC(C)(C)N=C(Nc2nc(C)c3cc(C)cc(C)c3n2)N1 | -63.5%
c1ccc(-c2nc(N3CCNCC3)nc3ccccc23)cc1 | -65.2%
O=c1[nH]c(=O)c2nc3c4ccccc4c4ccccc4c3nc2[nH]1 | 4.75%
O=C(NCc1ccccc1)c1cccc(OCC(=O)N2CCN(C(=O)c3ccco3)CC2)c1 | -41.1%

SMILES | hERG current change (%, negative = inhibition) at 10uM
O=C(COc1ccccc1)Nc1ccc([N+](=O)[O-])cc1 | 1.57%
CCCCCc1cc(=O)oc2c(C(CCN3CCCCC3)c3ccc4c(c3)OCO4)c(OC)cc(OC)c12 (stereo not shown) | -54.3%
COc1cccc(C(=O)NC2CCN(CC(=O)NCc3ccccc3OC)CC2)c1 | -10.7%
OC(COc1ccc2cc(Br)ccc2c1)CN1CCN(c2ccccn2)CC1 (stereo not shown) | 1.85%
CCN(CC(=O)Nc1ccccc1OC)CC(=O)Nc1ccccc1C(F)(F)F | -5.29%
CCCN1CCC(CCOc2ccccc2)(C(=O)OCC)CC1 | -58.5%
COc1ccc(C2CC(C(F)(F)F)n3nc(C(=O)Nc4ccc5c(c4)OCO5)cc3N2)cc1 (stereo not shown) | 10.5%
Cc1ccc(CN2CCN(CC(C)C)C(CCO)C2)s1 (stereo not shown) | -21.5%
CN(C)S(=O)(=O)N1CCN(c2ccc([N+](=O)[O-])cc2)CC1 | -76.7%
COc1cccc(C2c3c(oc4ccc(F)cc4c3=O)C(=O)N2CCN2CCOCC2)c1OC (stereo not shown) | 4.45%
COC/C=C/C1=CC2=CC(=O)C(C)(OC(=O)c3cnc4ccccc4n3)C(=O)C2=CN1CCOC (stereo not shown) | 13.3%
O=c1c2ccccc2ncn1-c1ccc(Br)cc1[N+](=O)[O-] | -61.4%
Cc1nccn1CC(O)COC1CCCCC1 (stereo not shown) | 13%
CCn1c(O)c(C=NCc2cccs2)c(=O)[nH]c1=O | -6.15%
CN(C)C(C)(C)/C=C/C(O)(c1ccccc1)c1ccccc1 | -36.6%
Cc1ccccc1N1CCN(C2CCCN(C(=O)c3cnsn3)C2)CC1 (stereo not shown) | -58.2%
Cc1nn(C)c(C(=O)Nc2ccc(S(=O)(=O)NC34CC5CC(CC(C5)C3)C4)cc2)c1Br | 9.77%
CC(Sc1nc2ccccc2c(=O)n1CC1CCCO1)C(=O)N(C)c1ccccc1 (stereo not shown) | -41.6%
COc1ccccc1NC(=O)CSc1nc2ccccc2c(=O)n1C | 12.1%
CCN1C(=O)c2cccc3c(NC(=O)c4ccc(OC)c(OC)c4)ccc1c23 | -68.3%
Cc1cccn2c(=O)c(C(=O)NC3CCCCC3)c(O)nc12 | 31.3%
CCOc1ccc(N2C(=O)CN=C2Nc2ccccc2Cl)cc1 | -2.73%
